According to publication PMC4552634, “A New Set of Chemical Starting Points with Plasmodium falciparum Transmission-Blocking Potential for Antimalarial Drug Discovery” (PLoS ONE, 2015):
Read-outs that look alike come from different tables or passages of the source. Out of some 13,000 compounds screened, about 3,200 (25%) showed an effect of 50% or more. Some of the results follow.

System: P. falciparum stage V gametocytes
Parameters: BacTiter-Glo ATP luminescence viability of purified stage V gametocytes in 384-well plates, per cent inhibition versus DMSO
Settings: 48 h, 5 µM, inhibitor

Structure (SMILES)	% Inhibition [%]	% Inhibition (% Inhibition) [%]
CCN(CC)CCNc1ccnc2c3ccccc3n(C)c12 [TCMDC-131844]	2.979	–
CCCc1cn2c3c(cc(C(=O)N[C@@H](Cc4ccccc4)[C@H](O)CNC4CCOCC4)cc13)N(C)S(=O)(=O)CC2 [TCMDC-135772]	9.174	–
CCCCCN1CCCC(NS(=O)(=O)c2ccc(C(=O)Nc3cccc(C(F)(F)F)c3)cc2)C1 (centres unmarked) [TCMDC-132774]	-2.262	–
Nc1ncc(-c2cccc(CCN3CCOCC3)c2)cc1-c1nc2ccc(Br)cc2[nH]1 [TCMDC-133135]	15.3	–
O=C(Nc1ccccc1)Nc1cccc(-c2cc(CNCCc3ccccc3)sc2-c2ccncc2)c1 [TCMDC-135632]	-27.66	–
CS(=O)(=O)c1ccc(-c2cncc(Cl)n2)cc1 [TCMDC-135191]	20.05	–
Cc1cccc2nc(-c3ccc(-c4cccc(NC(=O)COc5ccccc5C(N)=O)c4)s3)[nH]c12 [TCMDC-132133]	0.7486	–
COc1ccc(CNC2CCN(C)CC2)cc1-c1ccc(S(=O)(=O)NCCc2ccccn2)cc1 [TCMDC-132246]	50.8	–
CCCCNc1c(CC)c(C)c(C#N)c2nc3ccccc3n12 [TCMDC-125729]	72.07	–
CC(C)(C)c1ccc(NC(=O)c2ccc(CN3CCCN(Cc4cccc(O)c4)CC3)cc2)cc1 [TCMDC-136433]	-12.56	–
COc1ccc2nccc(N(C)CC3(O)CCN(CC(O)c4ccc5c(c4)NC(=O)CS5)CC3)c2n1 (centres unmarked) [TCMDC-141471]	38.6	–
Cc1ccc(Nc2c3ccccc3nc3ccc(C)cc23)cc1 [TCMDC-124153]	-51.64	–
CCCCN1CCCN(Cc2cccc(NC(=O)c3ccc(-c4ccccc4)cc3)c2)CC1 [TCMDC-141844]	-70.1	–
CCc1ccc(CN2CCC(NC(=O)c3ccc(-c4ccccc4F)s3)CC2)cc1 [TCMDC-134343]	-3.563	–
O=C(NC1CCC(N2CCN(c3cccc4[nH]ccc34)CC2)CC1)c1cc2cccnc2[nH]1 (stereo not drawn) [TCMDC-134216]	-40.15	–
O=C(CCN1CCCCC1)Nc1ccc(Nc2nccc(NCC(O)c3ccccc3)n2)cc1 (centres unmarked) [TCMDC-136464]	-29.58	–
CCNc1cc(C(=O)N[C@@H](Cc2cccc(Cl)c2)[C@H](O)CNC(C)CCCC(C)C)cc(N2CCCCS2(=O)=O)c1 (stereo partly drawn) [TCMDC-135225]	15.74	–
CCCc1cc(C(=O)N[C@@H](Cc2ccccc2)[C@H](O)CNC(C)C)c(F)c(N2CCCC2=O)c1 [TCMDC-135418]	10.92	–
CCC1(CC)C(=O)N=C(N2CCCCC2)N(C)C1=O [TCMDC-124231]	77.81	–
COc1ccc(C(=O)N2CCN(c3ccc([N+](=O)[O-])c(NC4CC4)c3)CC2)cc1Br [TCMDC-123659]	105.4	–
Cc1cc2cc(-c3ccc(CN)cc3)ccc2nc1N [TCMDC-137774]	101.7	–
Nc1nc(N)c2c(n1)CCC(c1ccccc1)C2 (centres unmarked) [TCMDC-137806]	-20.76	–
Cc1nc(-c2cccc(NCc3ccccc3)c2)[nH]c1C [TCMDC-133419]	-26.98	–

Structure (SMILES)	% Inhibition [%]	% Inhibition (% Inhibition) [%]
Oc1ccc2ccccc2c1C=NNc1nc(Nc2ccccc2)nc(Nc2ccccc2)n1 [TCMDC-125790]	78.83	–
Cc1c(C)c2c(c(C)c1O)CC[C@](C)(C(=O)NC1CCC(CN3CCC(c4c[nH]c5ccccc45)CC3)CC1)O2 (some centres unmarked) [TCMDC-139890]	–	-54.12
FC(F)(F)c1ccc2c(NCCCNc3ccnc4cc(C(F)(F)F)ccc34)ccnc2c1 [TCMDC-137736]	28.34	–
Cn1c(NC(=O)CCCCCNC(=O)c2ccc(O)c(-c3ccc(Cl)c(Cl)c3)c2)nc2ccccc21 [TCMDC-140880]	4.339	–
O=C(Nc1ccc([N+](=O)[O-])cc1)c1nn(-c2ccccc2)cc1N=Cc1cccc(O)c1 [TCMDC-124108]	-28.07	–
O=C(NC1CCCCN(Cc2ccccc2O)C1)c1ccc(Cl)c(Cl)c1 (centres unmarked) [TCMDC-141736]	-19.06	–
COc1ccc(Nc2nccc(NCC(O)c3cccc(C(F)(F)F)c3)n2)cc1 (centres unmarked) [TCMDC-136585]	-13.64	–
COc1ccc(N2CCN(CCCC/C=C/c3ccc(NC(=O)c4cc(Cl)cc(Cl)c4)cc3)CC2)c(OC)c1 [TCMDC-138219]	10.07	–
CC(C)N1CCC(N(Cc2ccc(-c3ccc(C(F)(F)F)cc3)cc2)C(=O)Cn2c(SCc3cccc(F)c3F)cc(=O)c3c2CCC3)CC1 [TCMDC-141320]	98.3	–
O=C(Nc1ccc(Cn2ncc(N3CCCNCC3)c(Cl)c2=O)cc1)Nc1cc(C(F)(F)F)cc(C(F)(F)F)c1 [TCMDC-133327]	-39.39	–
CN(C)C(=O)c1ccc(CN(Cc2ccc(OC(C)(C)C)cc2)Cc2ccc3c(c2)OCCO3)cc1 [TCMDC-136615]	62.57	–
CCOc1cc(C(C)C)ccc1N1CCN(CCCCNC(=O)c2ccc(NC(=O)c3ccc(Cl)cc3)cc2)CC1 [TCMDC-138519]	-10.71	–
Fc1ccc2[nH]c(-c3cccc(-c4ccc(CNCCN5CCNCC5)cc4)c3)nc2c1 [TCMDC-132863]	90.56	–
CN(C)CCCNc1ccnc2cc(Cl)ccc12 [TCMDC-123919]	17.18	–
CCCCCc1cc(O)c2c(c1)OC(C)(C)CC2C1=CCN(Cc2cccnc2)CC1 (centres unmarked) [TCMDC-131417]	-23.46	–
COC(=O)C(NC(=O)c1ccc(-c2ccc(-c3nc4ccccc4[nH]3)s2)cc1)c1ccc(O)cc1 (stereo not drawn) [TCMDC-132371]	-16.97	–
CC(CCCCC(=O)Nc1ccc(CC(C)NCCc2cccc(Cl)c2)cc1)NCCc1cccc(Cl)c1 (centres unmarked) [TCMDC-139799]	105.4	–
O=C(NC1CCCC1)c1ccc(N2CCC(NCc3cccc(C(F)(F)F)c3)CC2)cc1 [TCMDC-124644]	-9.577	–
CCC(C)CN1CCCN(c2ccc(NC(=O)c3cccs3)cc2)CC1 (stereo not drawn) [TCMDC-134998]	9.826	–
COc1ccc2nccc([C@@H](O)CN3CCC(NC(=O)C(=Cc4ccc(Cl)cc4Cl)c4ccc(-c5ccccc5)cc4)CC3)c2c1 [TCMDC-141109]	17.05	–
COc1ccc2nccc([C@@H](O)CN3CCC(NCc4cnc5c(c4)NC(=O)CS5)C(F)C3)c2c1 (some centres unmarked) [TCMDC-141716]	19.26	–
CC(C)c1ccc(NC(=O)c2ccc(C(=O)NC3CCN(CC4CCCCC4)CC3)cc2)cc1 [TCMDC-136750]	-11.44	–
COc1ccc(NC(=O)c2csc(-c3cc(NC(=O)c4ccnc(N5CCCC5)c4)ccc3C)c2)cc1N1CCN(C)CC1 [TCMDC-136374]	23.12	–

Structure (SMILES)	% Inhibition [%]	% Inhibition (% Inhibition) [%]
O=C(NC1CCCc2ccccc21)C1CCCN(C(=O)c2ccc(O)c(-c3ccc(Cl)c(Cl)c3)c2)C1 (stereo not drawn) [TCMDC-140890]	19.76	–
O=C(Nc1cc(C(F)(F)F)cc(C(F)(F)F)c1)N1CCC(CN2CCC(c3c[nH]c4ccccc34)CC2)CC1 [TCMDC-140192]	-4.081	–
O=S(=O)(c1ccccc1Cl)N1CCCCC(c2ccc(C(F)(F)F)cc2)=N1 [TCMDC-134532]	-26.8	–
CC(=NNC(=S)NCCc1ccccn1)c1ccccn1 [TCMDC-137895]	92.63	–
COc1cc(Nc2nccc(N3CCC(NC(=O)c4cc5ccccc5s4)C3)n2)cc(OC)c1OC (centres unmarked) [TCMDC-133624]	0.1379	–
CS(=O)(=O)Nc1cccc(-c2cnc3[nH]cc(-c4cc(N)cc(C(=O)O)c4)c3c2)c1 [TCMDC-136220]	11.92	–
CC[C@H]1CN2CC[C@@H]1C[C@H]2[C@H](O)c1cc(N2CCC(N3CCCCC3)CC2)nc2ccc(OC)cc12 [TCMDC-141442]	105.7	–
Clc1ccc(OCc2ccccc2)c(-c2nc(-c3nc4ccc(Cl)cc4[nH]3)cs2)c1 [TCMDC-136728]	-8.781	–
O=C(Nc1cccc(-c2nn3ncccc3c2-c2ccnc(Nc3cccnc3)n2)c1)c1c(F)cccc1F [TCMDC-135635]	0.1379	–
CC(=O)Oc1c(Cl)c(C)nc(C)c1-c1ccc(Oc2ccc(OC(F)(F)F)cc2)cc1 [TCMDC-137385]	74.48	–
Clc1ccc(CNc2nc(NCCc3cnc[nH]3)nc(Nc3ccc4c(c3)OCO4)n2)cc1 [TCMDC-139740]	19.01	–
Cc1cccc2nc(-c3cccc(-c4ccc(NC(=O)Cc5ccc[n+]([O-])c5)cc4)c3)[nH]c12 [TCMDC-136993]	-15.96	–
O=C(Nc1ccc(C(F)(F)F)cc1)c1ccc(S(=O)(=O)NC2CCN(Cc3ccccc3)C2)cc1 (stereo not drawn) [TCMDC-133675]	7.046	–
CCN1CCN(c2cc(C)c3cc(NC(=O)c4cc(OC)cc(OC)c4)ccc3n2)CC1 [TCMDC-125575]	-6.076	–
CN1CCC(N(Cc2ccc(-c3ccc(C(F)(F)F)cc3)cc2)C(=O)Cn2c(SCc3cccc(F)c3F)cc(=O)c3c2CCC3)CC1 [TCMDC-141319]	92.96	–
COC(=O)c1cccc(CNCc2ccc(-c3cccc(-c4nc5ccccc5[nH]4)c3)cc2)c1.O=C(O)C(F)(F)F [TCMDC-132555]	70.67	–
COc1c(C2CCN(CCCCNC(=O)c3ccc(-c4ccc(C#N)cc4)c(O)c3)CC2)ccc2c1CCCC2 [TCMDC-138682]	69.72	–
CC(C)COc1ccc(Cl)cc1Cc1ccc(-c2nc3c(cnc4ccccc43)[nH]2)o1 [TCMDC-136650]	61.46	–
COc1ccc(Nc2ncc3c(-c4cccc(NC(=O)c5ccc(N)cc5)c4)c[nH]c3n2)cc1OC [TCMDC-135250]	-78.65	–
COc1ccc2nccc(N3CCC(SCCNCc4ccc5c(n4)NC(=O)CO5)C3)c2n1 (centres unmarked) [TCMDC-134206]	10.7	–
Cc1c(C)c2c(c(C)c1O)CC[C@](C)(C(=O)NC1CCC(CN3CCC(c4c[nH]c5ccccc45)CC3)CC1)O2 (some centres unmarked) [TCMDC-139895]	–	-20.01
CC(=O)N1N=C(c2ccc(Cl)cc2)Sc2c1nc(C1CCCCC1)n2C(C)=O [TCMDC-125191]	45.01	–
